The values below come from PubChem BioAssay (NCATS).

Records with an inconclusive call do not appear. The source made the active and inactive calls. Unless noted, calls come from the whole dose curve; as a rule, active = well fitted cell-killing curve with a large enough effect; inconclusive = small, poorly fitted or top-dose-only effect, or effect the other way; inactive = no such curve, though single readings can be large or run the other way.

A short description of assay [1]: Quantitative High-Throughput drug screen in 47 multiple myeloma cell lines against the NCATS MIPE library collection: PE2_PLB cell viability assay (AID 1919869). Note: nearly all actives have a fitted effect of over 35% in size. The essentials:
(§1)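 Viability after 48 h drug exposure was measured as ATP-dependent luminescence. Cells, 500 per well, sat at 37 °C under 5% CO2; DMSO wells set 100%, media-only wells 0%.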

The nature of assay [2]: Quantitative High-Throughput drug screen in 47 multiple myeloma cell lines against the NCATS MIPE library collection: PCM6_Riken cell viability assay (AID 1919870). Note: nearly all actives have a fitted effect of over 30% in size. The essentials:
as §1

Assay [3] can be described thus: Quantitative High-Throughput drug screen in 47 multiple myeloma cell lines against the NCATS MIPE library collection: RPMI8226_ATCC cell viability assay (AID 1919871). Note: nearly all actives have a fitted effect of over 30% in size. The essentials:
as §1

The nature of assay [4]: Quantitative High-Throughput drug screen in 47 multiple myeloma cell lines against the NCATS MIPE library collection: OPM2_DSMZ cell viability assay (AID 1919872). Note: nearly all actives have a fitted effect of over 30% in size. The essentials:
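Myeloma cell lines, 500 cells per well, exposed to MIPE 4.0 library compounds for 48 h at 37C, 5% CO2. Viability from ATP by CellTiter-Glo luminescence; normalised to DMSO (100%) and media-only (0%) wells.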

Assay [5] in a line: Quantitative High-Throughput drug screen in 47 multiple myeloma cell lines against the NCATS MIPE library collection: KMS11_JCRBsus cell viability assay (AID 1919873). Note: nearly all actives have a fitted effect of over 50% in size. The essentials:
as §1

Assay [6] in a line: Quantitative High-Throughput drug screen in 47 multiple myeloma cell lines against the NCATS MIPE library collection: KMS28BM_JCRB cell viability assay (AID 1919874). Note: nearly all actives have a fitted effect of over 35% in size. The essentials: as §1
Assay [7] can be described thus: qHTS drug screen for cell cycle checkpoint inhibitors in PARPi-resistant BRCA-mutant ovarian cancer cell lines. (AID 1963452; calls by dose curve). To be noted: PEO1/OlaR viability, CellTiter-Glo luminescence, 96 h; for Z-AUC: stronger effect = lower value. The essentials: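 PEO1, PEO4 and PEO1/OlaR ovarian cancer cells, 600 per well, exposed 96 h at 37C to a dilution series. Viability read by CellTiter-Glo luminescence, normalized to DMSO and empty wells; activity summarized as Z-AUC.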

Assay [8] can be described thus: qHTS for identification of novel therapeutic agents for treatment of microphthalmiaassociated transcription factor (MiT) renal cell carcinoma (RCC) (AID 1963991; calls by dose curve;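 for z-score: curves scaled with 100% = DMSO viability and 0% = empty wells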). The following applies: CellTiter-Glo, 48 h; for Potency: active = Z-AUC below -0.8 in all three lines; for z-score: stronger effect = lower value. The essentials:
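UOK109/UOK124/UOK145 (TFE3 fusions, three partners); 500 cells/well; MIPE v4.0, 1912 cpds, 11 conc.; 48 h, 37 C; CellTiter-Glo, 15 min RT; lum. Norm.: DMSO 100%, empty 0%.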
A general note: qHTS replaces the single test concentration by a dilution series.

[9] abbreviates: measured here: PEO1 parental Z-AUC.
The mark [10] stands for this setting: TFE3-RCC UOK109 viability, measured here: UOK109 Z-AUC.
[11] abbreviates: TFE3-RCC viability, measured here: UOK124 Z-AUC.
The mark [12] stands for this setting: TFE3-RCC viability, measured here: UOK145 Z-AUC.
Potency is the fitted concentration of half-maximal effect.

On to `CC(C)[C@H](C(=O)Nc1ccc(C(=O)NO)cc1)c1ccccc1`, for which the Potency in assay [1] is 1050 nM (active); in assay [2], 935 nM (active); in assay [3], 1320 nM (active); in assay [4] it was 833 nM (active); in assay [5] it was 469 nM (active); in assay [6], 526 nM (active). The Potency was 1380 nM (active) in assay [7] and 1870 nM (active) in assay [8] (TFE3-RCC UOK109 viability). In addition, the Z-AUC was -1.53 in assay [7] (setting [9]) and -1.69 in assay [7] (measured here: PEO4 Z-AUC). For the same compound, the z-score is -1.43 in assay [8] (setting [10]), -1.8 in assay [8] (setting [11]) and -1.54 in assay [8] (setting [12]).
Consider `CC(C)(C)c1cnc(CSc2cnc(NC(=O)C3CCNCC3)s2)o1`, for which the Potency in assay [1] is 296 nM (active); in assay [2], 83.3 nM (active); in assay [3], 332 nM (active); in assay [4], 235 nM (active); in assay [5], 132 nM (active); in assay [6] it was 148 nM (active). Also, the Z-AUC in assay [7] is -0.758 (inactive); in assay [7] (setting [9]), -1.2; in assay [7] (measured here: PEO4 Z-AUC), -0.895.
`OCCCNc1cc(-c2ccnc(Nc3cccc(Cl)c3)n2)ccn1`: the Potency was 37.2 nM (active) in assay [1]; 16.6 nM (active) in assay [2]; 187 nM (active) in assay [3]; 235 nM (active) in assay [4]; 52.6 nM (active) in assay [5]; 93.5 nM (active) in assay [6]. For the same compound, the Potency in assay [8] (TFE3-RCC UOK109 viability) is 209 nM (active). Moreover, the Z-AUC in assay [7] was -1.99 (inactive); in assay [7] (setting [9]) it was -2.3; in assay [7] (measured here: PEO4 Z-AUC), -2.17. Besides, the z-score in assay [8] (setting [10]) was -1.57; in assay [8] (setting [11]), -0.939; in assay [8] (setting [12]) it was -2.05.
Turning to `CNC(=O)c1ccccc1Nc1nc(Nc2ccc(N3CCOCC3)cc2OC)ncc1Cl`, the Potency in assay [1] is 1180 nM (active); in assay [2], 10500 nM (active); in assay [3], 1050 nM (active); in assay [4] it was 4180 nM (active); in assay [5], 372 nM (active); in assay [6], 935 nM (active). In addition, the figures for the Z-AUC in assay [7], in assay [7] (setting [9]) and in assay [7] (measured here: PEO4 Z-AUC) were 0.733 (inactive), 0.134 and 0.16, respectively.
As for `Cc1ccc(NC(=O)C2(c3ccc4c(c3)OC(F)(F)O4)CC2)nc1-c1cccc(C(=O)O)c1`, the Potency in assay [1] is 105 nM (active); in assay [2], 33.2 nM (active); in assay [3] it was 93.5 nM (active); in assay [4], 74.3 nM (active); in assay [5], 46.9 nM (active); in assay [6], 41.8 nM (active). The Potency in assay [8] (TFE3-RCC UOK109 viability) was 235 nM (active). In addition, the Z-AUC in assay [7] is 0.456 (inactive); in assay [7] (setting [9]), 0.813; in assay [7] (measured here: PEO4 Z-AUC), 0.515. Also, the z-score in assay [8] (setting [10]) is -2.27; in assay [8] (setting [11]), -1.92; in assay [8] (setting [12]), -1.79.
For `CCc1c2c(nc3ccc(O)cc13)-c1cc3c(c(=O)n1C2)COC(=O)[C@]3(O)CC`, the Potency in assay [1] is 148 nM (active); in assay [2] it was 296 nM (active); in assay [3], 1320 nM (active); in assay [4] it was 1180 nM (active); in assay [5] it was 662 nM (active); in assay [6], 74.3 nM (active). The values for the Potency in assay [7] and in assay [8] (TFE3-RCC UOK109 viability) were 6.2 nM (active) and 469 nM (active), respectively. The Z-AUC is -3.8 in assay [7] (setting [9]) and -3.13 in assay [7] (measured here: PEO4 Z-AUC). In addition, the values for the z-score in assay [8] (setting [10]), in assay [8] (setting [11]) and in assay [8] (setting [12]) were -1.63, -2.08 and -2.56, respectively.
Regarding `CC(C)(C)c1cc(C(C)(C)C)c(NC(=O)c2c[nH]c3ccccc3c2=O)cc1O`, the Potency result in assay [1], in assay [2], in assay [3], in assay [4], in assay [5] and in assay [6] was “inactive” throughout. In addition, the Z-AUC in assay [7] is 1.31 (inactive); in assay [7] (setting [9]), 1.35; in assay [7] (measured here: PEO4 Z-AUC) it was 0.966. The results for the z-score in assay [8] (setting [10]), in assay [8] (setting [11]) and in assay [8] (setting [12]) were 0.938, 0.941 and 0.665, respectively.
